Screens: PubChem BioAssay, several laboratories
Compounds with a hit are over-represented: about 4.6% of the library has one in this group of screens.
sEH activator: increases human soluble epoxide hydrolase activity | purified human sEH enzymatic activity, activator screen | P34913 | activation, % at 2 µM | actives 0.04% (n = 91,000) | AID 717; in the data active = activation above about 37%
Target sequence (P34913 whole entry, looked up): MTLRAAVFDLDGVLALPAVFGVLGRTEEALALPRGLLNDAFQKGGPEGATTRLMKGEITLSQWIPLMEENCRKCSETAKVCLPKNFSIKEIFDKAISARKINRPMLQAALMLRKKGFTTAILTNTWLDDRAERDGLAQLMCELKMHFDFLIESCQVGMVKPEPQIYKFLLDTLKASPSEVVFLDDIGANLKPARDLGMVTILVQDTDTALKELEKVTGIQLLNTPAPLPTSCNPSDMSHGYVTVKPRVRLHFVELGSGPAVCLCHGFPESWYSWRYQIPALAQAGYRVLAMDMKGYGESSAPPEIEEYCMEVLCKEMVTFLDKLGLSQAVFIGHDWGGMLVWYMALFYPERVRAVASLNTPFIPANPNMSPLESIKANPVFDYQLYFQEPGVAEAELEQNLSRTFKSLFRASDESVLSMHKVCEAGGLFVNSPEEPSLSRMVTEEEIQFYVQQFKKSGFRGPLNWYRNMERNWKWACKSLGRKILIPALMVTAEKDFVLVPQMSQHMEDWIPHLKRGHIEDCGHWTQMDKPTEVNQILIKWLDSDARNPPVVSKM
sEH inhibitor: inhibitors of human soluble epoxide hydrolase; P34913; recombinant human sEH enzymatic activity assay; inhibition, % at 2 µM; actives 0.34% (n = 91,000); in the data active = inhibition above about 80%
Cav32 inh: human Cav3.2 channel inhibition, primary screen. Cav3.2-expressing cells, Fluo-4 calcium fluorescence FDSS; stronger effect = lower value. B-score at 10 µM. actives 4% (n = 100,000);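 active = single-dose well whose peak fluorescence ratio is a statistical outlier from its plate by either plate-standardised score or position-corrected B-score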
HUVEC tox IL1B: toxic to HUVEC cells under IL-1B stimulation | cell count reduction, % at 2 µM | HUVEC cell count loss, Hoechst imaging, IL-1B stimulated | actives 0.41% (n = 94,000) | AID 845;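 active = cell count reduction more than 3 SD above the screen-wide mean, cut at about 70% in these data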;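 note: normalized per plate to untreated control cells as the no-loss baseline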
IL1B NFkB pot: enhances IL-1B driven NFkB nuclear translocation. HUVEC IL-1B NFkB p65 nuclear translocation imaging. activation, % at 2 µM. actives 0.3% (n = 94,000). AID 819;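 active = activation above 40%, about the mean plus 3 SD, also judged a hit on visual image review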;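 note: percent activation is computed from the nuclear over cytoplasmic p65 intensity ratio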
NFkB transloc inh: blocks IL-1B driven NFkB nuclear translocation in HUVEC cells; HUVEC IL-1B NFkB p65 nuclear translocation imaging; inhibition, % at 2 µM; actives 0.43% (n = 94,000); AID 796;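 active = inhibition above about 30% together with a positive call from visual inspection of the well image, limit read from the data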;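 note: nuclear over cytoplasmic p65 intensity ratio measured by imaging; 0% = IL-1B stimulated DMSO wells and 100% = unstimulated DMSO wells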
Active calls of the source: *; . = no result shown.

SMILES | sEH activator | sEH inhibitor | Cav32 inh | HUVEC tox IL1B | IL1B NFkB pot | NFkB transloc inh
CCC(=O)NC(=S)NNC(=O)c1ccc(OC)cc1 | -7.2 | 9.8 | . | 1.1 | 16.2 | -16.2
Cc1ccc2[nH]c(=O)c(CN(Cc3cccs3)Cc3nnnn3Cc3ccccc3)cc2c1 | . | . | -3.27 | . | . | .
COc1cccc(C(=O)N(Cc2nc(-c3cccc(C)c3)no2)C(C)C)c1OC | 6.3 | -3.8 | -5.76* | -25.9 | 11.4 | -11.4
Cc1ccccc1NC(=S)NCCC(c1ccccc1)c1ccccc1 | -74.8 | 75.5 | -4.36* | -6.2 | 28.2 | -28.2
O=C(NC1CCCCC1)C(c1ccccc1)N(Cc1ccc2c(c1)OCO2)C(=O)c1cnsn1 (centres undefined) | 3.5 | -1.1 | -7.49* | -36.2 | -9.2 | 9.2
Cc1ccc(-n2c(C)cc(/C=N/NC(=O)CN(c3ccc(C)cc3C)S(C)(=O)=O)c2C)cc1 | -4.9 | 6.7 | -8.44* | -2.5 | 0.8 | -0.8
CC(C)CC(=O)NC1(C(F)(F)F)C(=O)N(Cc2ccccc2)C2=C1C(=O)CC(C)(C)C2 (centres undefined) | -3.1 | 2.8 | . | -38.0 | -32.8 | 32.8*
COc1ccc2c3c(cccc13)NN=C2C | -9.5 | 10.7 | . | 29.2 | -30.4 | 30.4*
O=C(O)CSCCn1cccn1 | . | . | 0.839 | . | . | .
O=C1NC(c2ccccc2)C(C(=O)c2cccs2)C(O)(C(F)(F)F)N1 (centres undefined) | 8.0 | -8.4 | -0.92 | 31.8 | 4.4 | -4.4
O=C(c1ccc(COc2ccccc2Br)o1)N1CCCCCC1 | -6.0 | 7.2 | -1.74 | -12.7 | -1.8 | 1.8
CC1CCN(C(=O)c2ccc3c(c2NCCO)C(=O)c2ccccc2C3=O)CC1 | -4.5 | 6.3 | 1.96 | 0.0 | 0.2 | -0.2
COc1ccc(Oc2nc(Oc3ccc(OC)cc3)nc(Oc3ccc(OC)cc3)n2)cc1 | -3.4 | 1.4 | -0.148 | -18.3 | 20.6 | -20.6
O=C(NCCc1csc(-c2ccc(C(F)(F)F)cc2)n1)c1cccs1 | -9.7 | 8.8 | -6.12* | -2.2 | 2.6 | -2.6
CCOc1ccc(Cl)cc1S(=O)(=O)N1CCN(c2ccc(F)cc2)CC1 | 10.2 | -12.2 | -3.67* | -3.9 | -9.4 | 9.4
CC(C)=C1C2CCC1C1C(=O)N(NC(=O)COc3ccc(Cl)c(C)c3)C(=O)C21 (centres undefined) | -9.8 | 12.6 | -5.35* | -16.7 | 1.7 | -1.7
O=C(NCC1CCCO1)C1CCC(=O)N1Cc1ccc(F)cc1 (centres undefined) | 0.1 | 2.7 | -0.151 | -18.2 | 1.4 | -1.4
O=C(CSc1nc2ccccc2s1)Nc1ncccn1 | . | . | 0.34 | . | . | .
CCOC(=O)c1cc2sccc2n1CC(=O)N1CCCc2ccccc21 | 18.6 | -18.5 | -3.85* | 14.4 | -2.2 | 2.2
COc1ccccc1C(=O)OCC(=O)Nc1ccc(OC(F)F)cc1 | -19.8 | 18.3 | -0.923 | -4.9 | 4.6 | -4.6
Cc1cc(/C=N/NC(=O)c2cccc([N+](=O)[O-])c2)c(C)n1-c1ccc(Cl)cc1Cl | -5.9 | 7.0 | -6.42* | -1.0 | -6.8 | 6.8
Cc1ccc(OC(C)c2nnc(N)s2)cc1Cl (centres undefined) | 13.2 | -15.4 | . | 92.1* | -97.3 | 97.3*
O=C(CSc1nnc(C2COc3ccccc3O2)o1)N1CCCCC1 (centres undefined) | . | . | 2.05 | -5.4 | -0.9 | 0.9
Cc1cc(C)c(NC(=O)c2ccc(CN3CCc4ccccc4C3)cc2)c(C)c1 | 8.3 | -7.0 | -4.34* | -4.4 | -2.9 | 2.9
NC(=O)Cn1c(=O)n(Cc2ccco2)c(=O)c2c3c(sc21)CCCCC3 | 1.1 | 1.7 | -0.826 | 9.9 | 0.6 | -0.6
SMILES | sEH activator | sEH inhibitor | Cav32 inh | HUVEC tox IL1B | IL1B NFkB pot | NFkB transloc inh
CCOC(=O)c1c(C)c(C(=O)NC2CCCCC2)c(C)n1CC | 18.9 | -21.8 | . | 7.1 | 154.5* | .
C=CCn1c(SCC(=O)Nc2nnc(CC)s2)nnc1-c1cccnc1 | 20.1 | -16.1 | -0.101 | -4.5 | 2.6 | -2.6
C#CCOCCOCCOCCNc1nc(N2CCN(C(=O)[C@H](Cc3ccc(O)cc3)n3cc([C@@H](N)CC(C)C)nn3)CC2)nc(N2CCN(C(=O)[C@H](Cc3cc4ccccc4[nH]3)n3cc([C@@H](N)CC(C)C)nn3)CC2)n1 | . | . | 0.198 | . | . | .
Oc1ccc(-c2[nH]nc(-c3ccccc3)c2-c2nc3ccccc3[nH]2)cc1 | -14.8 | 16.6 | -5.5* | 6.0 | 6.7 | -6.7
COC(=O)Nc1ccc(S(=O)(=O)N2CCCC(C(=O)Nc3cccnc3)C2)cc1 (centres undefined) | -28.1 | 27.1 | 1.18 | 6.0 | 23.1 | -23.1
O=C(c1ccc2c(c1)OCCO2)C1CCN(C(=O)c2ccc(F)cc2)CC1 | -7.0 | 8.2 | -1.11 | -16.3 | 0.4 | -0.4
O=[N+]([O-])c1ccccc1N/N=C\c1ccccc1Cl | . | . | 2.87 | . | . | .
Cc1ccc(-c2nnn(CC(=O)N(Cc3ccco3)C(C(=O)NC(C)(C)C)c3cccs3)n2)o1 (centres undefined) | -8.0 | 7.5 | -6.33* | -3.9 | 6.1 | -6.1
N#Cc1c(-c2ccccc2)nc(-c2ccccc2)[nH]c1=O | 0.9 | 0.1 | -1.19 | 5.3 | 18.6 | -18.6
Cc1cnc(NC(=O)CSc2nc3ccccc3s2)s1 | 17.4 | -17.3 | -4.61* | 16.7 | 2.9 | -2.9
Cc1cc(Cl)ccc1OC(C)C(=O)N1CCCN(C(=O)C(C)Oc2ccc(Cl)cc2C)CC1 (centres undefined) | 8.2 | -6.1 | -5.42* | 2.3 | -0.7 | 0.7
O=C(CN1CCSCC1)N1CCc2[nH]c3ccc(Br)cc3c2C1 | -1.8 | 3.2 | -0.822 | 18.5 | 3.2 | -3.3
CCCC(=O)N(CCN(C(=O)CCC)c1ccccc1)c1ccccc1 | 3.9 | -0.5 | -4.07* | -36.5 | 0.3 | -0.3
Cc1ccc(NC(=O)CSc2nccn2Cc2ccccc2)cc1C | -6.2 | 7.3 | -7.96* | -0.6 | -3.1 | 3.1
Cc1nc(Nc2ccc(F)cc2)[nH]c(=O)c1CCC(C)C | -23.0 | 23.9 | -5.55* | -16.5 | 4.4 | -4.4
CC(=O)Nc1ccc(NC(=O)CSc2nccn2Cc2ccccc2)cc1 | . | . | -0.0566 | -4.2 | -12.2 | 12.2
Cc1cccc(C)c1OCC(=O)N/N=C/c1cc2c(cc1[N+](=O)[O-])OCO2 | -24.1 | 25.1 | -1.61 | 1.4 | -8.0 | 8.0
Cc1ccc(C)c(NC(=S)NC(NC(=O)/C=C/c2ccccc2)C(Cl)(Cl)Cl)c1 (centres undefined) | -0.2 | 1.2 | -6.9* | 2.3 | 10.2 | -10.2
CCOc1ccc(NS(=O)(=O)c2ccc(N)cc2)cc1 | -3.6 | 1.7 | -0.277 | 15.7 | -2.1 | 2.1
Cc1cccc(N(CC(=O)NC2CCCCC2)C(=O)CCC(=O)Nc2ccccn2)c1 | . | . | -4.19* | . | . | .
CC(=O)Nc1ccc(S(=O)(=O)Nc2nc3ccccc3nc2N2CCCCCC2)cc1 | . | . | -3.3 | 8.9 | -0.1 | 0.1
COC(=O)c1cc(NC(=O)c2cccc(C(F)(F)F)c2)c(=O)oc1C/C=N/OCc1cccc(Cl)c1Cl | -5.0 | 2.3 | -4.59* | . | . | .
Cc1csc(NC(=O)C(Cc2ccccc2)n2cccc2)n1 (centres undefined) | 2.1 | -2.1 | -4.92* | -38.3 | 5.1 | -5.1
